Compound in the test: CC1Cc2ccccc2N1C(=O)C1CCCN(C1)C(=O)CCl (mixture of isomers) [TRIM25 ligand 11 (diastereomer mixture)]
The experiment in a line: probe-labelled cysteine peptide fold change vs DMSO (competition) (log2 fold change); higher = less target engagement (more negative = stronger competition). The settings on record: THP-1, incubation time: 4 h.

Data on 39 targets can be found in the supplement of paper PMC12067093, “Discovery and optimisation of a covalent ligand for TRIM25 and its application to targeted protein ubiquitination” (Chemical Science, 2025).

Of roughly 21,000 targets only a part is listed; those with the largest changes were picked by preference.
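Further: competitive chemoproteomic profiling in live THP-1 cells with an iodoacetamide desthiobiotin (IA-DTB) probe, comparing probe-labelled peptide intensities in compound-treated cells against DMSO-treated controls.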

Sequence of UniProt P48506 (P48506 whole entry, looked up): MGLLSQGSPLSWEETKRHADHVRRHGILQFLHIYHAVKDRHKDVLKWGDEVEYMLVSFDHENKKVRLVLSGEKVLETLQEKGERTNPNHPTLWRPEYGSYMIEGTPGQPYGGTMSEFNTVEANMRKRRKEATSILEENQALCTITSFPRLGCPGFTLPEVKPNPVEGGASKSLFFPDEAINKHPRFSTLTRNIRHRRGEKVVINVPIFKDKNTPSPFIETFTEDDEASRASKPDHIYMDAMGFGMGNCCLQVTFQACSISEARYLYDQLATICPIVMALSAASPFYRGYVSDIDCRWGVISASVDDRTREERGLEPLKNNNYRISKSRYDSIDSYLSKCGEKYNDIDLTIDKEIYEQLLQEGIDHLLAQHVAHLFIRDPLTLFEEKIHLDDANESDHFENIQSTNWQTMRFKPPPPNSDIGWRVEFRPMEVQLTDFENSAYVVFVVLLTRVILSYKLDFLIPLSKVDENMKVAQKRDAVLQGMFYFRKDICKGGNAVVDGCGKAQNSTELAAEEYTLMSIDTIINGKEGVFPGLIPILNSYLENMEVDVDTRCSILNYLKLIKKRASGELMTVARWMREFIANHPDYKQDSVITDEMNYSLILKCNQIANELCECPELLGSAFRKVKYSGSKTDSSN
Sequence of UniProt Q9NZL4 (Q9NZL4 whole entry, looked up): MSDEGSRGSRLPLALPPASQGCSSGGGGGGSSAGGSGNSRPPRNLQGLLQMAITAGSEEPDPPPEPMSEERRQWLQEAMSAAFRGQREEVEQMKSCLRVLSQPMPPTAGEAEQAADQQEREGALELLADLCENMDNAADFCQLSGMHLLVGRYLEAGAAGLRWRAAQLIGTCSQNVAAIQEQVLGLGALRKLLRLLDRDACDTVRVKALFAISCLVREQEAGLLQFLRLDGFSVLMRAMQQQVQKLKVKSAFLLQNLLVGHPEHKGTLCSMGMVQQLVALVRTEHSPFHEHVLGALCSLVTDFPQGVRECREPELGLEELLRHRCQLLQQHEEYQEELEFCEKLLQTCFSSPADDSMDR
Sequence of UniProt Q10472 (Q10472 whole entry, looked up): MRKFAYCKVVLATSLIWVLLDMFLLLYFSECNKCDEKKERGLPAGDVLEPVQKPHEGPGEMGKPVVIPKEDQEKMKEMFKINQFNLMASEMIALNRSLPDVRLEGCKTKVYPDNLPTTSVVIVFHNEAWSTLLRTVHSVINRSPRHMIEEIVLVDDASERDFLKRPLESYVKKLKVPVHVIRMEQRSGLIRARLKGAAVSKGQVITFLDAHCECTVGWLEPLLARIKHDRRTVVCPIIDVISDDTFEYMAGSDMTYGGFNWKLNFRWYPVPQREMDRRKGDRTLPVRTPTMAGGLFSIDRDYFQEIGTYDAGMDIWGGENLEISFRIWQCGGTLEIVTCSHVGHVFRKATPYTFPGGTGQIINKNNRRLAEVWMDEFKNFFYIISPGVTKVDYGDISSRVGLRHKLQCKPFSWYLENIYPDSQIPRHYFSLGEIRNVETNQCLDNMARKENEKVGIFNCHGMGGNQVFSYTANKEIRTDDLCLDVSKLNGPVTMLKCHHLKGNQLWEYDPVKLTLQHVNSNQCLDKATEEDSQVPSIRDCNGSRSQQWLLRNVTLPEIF
Sequence of UniProt P49915 (P49915 whole entry, looked up): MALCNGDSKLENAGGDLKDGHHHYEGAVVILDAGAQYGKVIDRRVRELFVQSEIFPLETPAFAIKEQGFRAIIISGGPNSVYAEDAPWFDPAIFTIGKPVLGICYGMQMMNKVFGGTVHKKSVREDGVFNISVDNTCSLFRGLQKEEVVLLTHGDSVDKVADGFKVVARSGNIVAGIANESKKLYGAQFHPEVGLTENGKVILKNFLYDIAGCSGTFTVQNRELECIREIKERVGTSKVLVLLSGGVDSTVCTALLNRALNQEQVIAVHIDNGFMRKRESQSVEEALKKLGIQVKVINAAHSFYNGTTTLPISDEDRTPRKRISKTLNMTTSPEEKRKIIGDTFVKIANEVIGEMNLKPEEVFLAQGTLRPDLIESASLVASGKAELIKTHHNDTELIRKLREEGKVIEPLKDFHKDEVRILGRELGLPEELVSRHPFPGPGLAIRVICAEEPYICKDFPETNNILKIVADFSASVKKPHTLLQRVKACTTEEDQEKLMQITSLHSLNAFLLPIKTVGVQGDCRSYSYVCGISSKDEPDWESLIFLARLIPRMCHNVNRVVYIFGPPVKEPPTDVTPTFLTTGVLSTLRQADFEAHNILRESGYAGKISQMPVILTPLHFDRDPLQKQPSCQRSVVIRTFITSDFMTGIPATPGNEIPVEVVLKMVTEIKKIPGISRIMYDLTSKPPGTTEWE
Sequence of UniProt Q8TD30 (Q8TD30 whole entry, looked up): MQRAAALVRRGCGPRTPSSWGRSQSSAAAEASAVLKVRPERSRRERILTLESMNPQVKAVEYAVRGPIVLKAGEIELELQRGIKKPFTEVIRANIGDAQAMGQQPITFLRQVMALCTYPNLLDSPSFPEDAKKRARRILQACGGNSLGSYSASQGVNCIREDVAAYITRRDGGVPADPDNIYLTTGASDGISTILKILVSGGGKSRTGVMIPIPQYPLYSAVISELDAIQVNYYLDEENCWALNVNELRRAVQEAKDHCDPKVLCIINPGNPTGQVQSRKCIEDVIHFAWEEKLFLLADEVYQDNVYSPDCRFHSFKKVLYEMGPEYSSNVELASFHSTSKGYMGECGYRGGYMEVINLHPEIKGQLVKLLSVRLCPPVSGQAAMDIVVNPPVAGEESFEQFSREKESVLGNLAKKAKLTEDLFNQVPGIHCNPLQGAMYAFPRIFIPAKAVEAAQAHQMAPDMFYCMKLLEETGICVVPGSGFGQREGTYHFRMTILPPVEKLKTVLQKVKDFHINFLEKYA
Sequence of UniProt P51991 (P51991 whole entry, looked up): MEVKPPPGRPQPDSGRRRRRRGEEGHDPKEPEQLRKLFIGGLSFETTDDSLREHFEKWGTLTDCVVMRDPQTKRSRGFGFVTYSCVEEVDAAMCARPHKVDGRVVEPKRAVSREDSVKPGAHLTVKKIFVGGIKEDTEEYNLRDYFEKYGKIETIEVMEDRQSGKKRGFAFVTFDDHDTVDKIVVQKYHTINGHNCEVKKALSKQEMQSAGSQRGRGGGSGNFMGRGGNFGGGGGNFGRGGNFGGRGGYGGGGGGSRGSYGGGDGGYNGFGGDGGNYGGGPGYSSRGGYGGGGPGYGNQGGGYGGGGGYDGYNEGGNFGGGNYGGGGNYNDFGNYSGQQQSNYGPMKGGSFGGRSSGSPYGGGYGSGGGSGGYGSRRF
Sequence of UniProt P50440 (P50440 whole entry, looked up): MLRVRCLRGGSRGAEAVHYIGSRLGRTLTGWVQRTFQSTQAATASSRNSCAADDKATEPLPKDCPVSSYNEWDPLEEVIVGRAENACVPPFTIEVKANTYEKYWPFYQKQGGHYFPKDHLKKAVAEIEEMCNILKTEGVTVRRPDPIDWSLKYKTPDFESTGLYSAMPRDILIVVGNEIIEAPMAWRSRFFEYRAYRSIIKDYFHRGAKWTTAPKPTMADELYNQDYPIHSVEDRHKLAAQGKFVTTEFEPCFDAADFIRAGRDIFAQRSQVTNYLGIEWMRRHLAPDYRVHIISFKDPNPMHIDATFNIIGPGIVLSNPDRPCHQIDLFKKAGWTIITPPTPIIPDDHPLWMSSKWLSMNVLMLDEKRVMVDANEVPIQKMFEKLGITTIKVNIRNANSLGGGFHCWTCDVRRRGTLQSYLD
Sequence of UniProt Q8NEC7 (Q8NEC7 whole entry, looked up): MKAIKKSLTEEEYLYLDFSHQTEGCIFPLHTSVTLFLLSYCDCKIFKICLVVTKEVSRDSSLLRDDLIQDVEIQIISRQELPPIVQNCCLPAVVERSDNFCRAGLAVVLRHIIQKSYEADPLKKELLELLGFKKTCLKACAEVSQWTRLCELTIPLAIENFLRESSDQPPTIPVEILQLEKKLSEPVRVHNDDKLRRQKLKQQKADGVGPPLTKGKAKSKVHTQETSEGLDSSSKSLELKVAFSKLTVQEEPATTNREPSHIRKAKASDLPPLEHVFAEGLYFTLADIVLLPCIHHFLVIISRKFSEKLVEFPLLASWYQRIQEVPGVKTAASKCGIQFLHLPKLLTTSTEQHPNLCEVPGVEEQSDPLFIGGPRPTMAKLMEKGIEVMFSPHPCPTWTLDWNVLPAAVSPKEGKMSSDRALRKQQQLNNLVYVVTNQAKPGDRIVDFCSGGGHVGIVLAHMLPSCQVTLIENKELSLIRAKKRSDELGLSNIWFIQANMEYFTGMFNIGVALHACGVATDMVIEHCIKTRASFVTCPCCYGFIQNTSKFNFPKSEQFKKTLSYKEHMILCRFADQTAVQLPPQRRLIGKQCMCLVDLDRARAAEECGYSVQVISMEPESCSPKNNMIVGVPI
Sequence of UniProt Q0VDF9 (Q0VDF9 whole entry, looked up): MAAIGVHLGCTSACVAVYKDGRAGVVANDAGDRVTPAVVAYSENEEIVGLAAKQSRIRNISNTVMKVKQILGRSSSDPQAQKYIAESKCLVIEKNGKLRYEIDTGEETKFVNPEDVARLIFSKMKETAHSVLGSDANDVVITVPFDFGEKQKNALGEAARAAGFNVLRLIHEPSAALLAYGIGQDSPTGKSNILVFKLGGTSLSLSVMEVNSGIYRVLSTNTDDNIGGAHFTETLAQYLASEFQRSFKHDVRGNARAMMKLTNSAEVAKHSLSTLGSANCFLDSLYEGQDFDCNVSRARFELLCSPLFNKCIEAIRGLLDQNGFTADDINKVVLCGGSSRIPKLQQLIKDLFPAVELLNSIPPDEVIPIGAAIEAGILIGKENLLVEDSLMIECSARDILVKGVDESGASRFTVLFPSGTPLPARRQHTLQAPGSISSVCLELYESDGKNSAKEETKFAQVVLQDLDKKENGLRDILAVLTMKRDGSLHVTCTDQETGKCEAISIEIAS
Sequence of UniProt P51858 (P51858 whole entry, looked up): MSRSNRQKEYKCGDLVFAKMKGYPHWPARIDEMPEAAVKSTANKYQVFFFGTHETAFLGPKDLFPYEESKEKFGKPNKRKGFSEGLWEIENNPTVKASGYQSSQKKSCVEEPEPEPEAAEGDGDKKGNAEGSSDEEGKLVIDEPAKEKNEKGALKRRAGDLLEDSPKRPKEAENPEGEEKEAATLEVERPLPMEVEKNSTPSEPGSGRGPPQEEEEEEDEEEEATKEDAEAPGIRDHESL

For “HSPBP1_Q9NZL4_269_GTLCSMGMVQQLVALVR (UniProt Q9NZL4)”, the “probe-labelled cysteine peptide fold change” value by setting is: (10 µM) 0.0217; (50 µM) 0.156.

As to “GART_P22102_941_GSNAHEQALETGVTVTGCTVHFVAEDVDAGQIILQEAVPVKR (UniProt P22102)”, the “probe-labelled cysteine peptide fold change” value is -0.0918 (10 µM) and 0.156 (50 µM).

Regarding “HDGF_P51858_108_KSCVEEPEPEPEAAEGDGDKK (UniProt P51858)”, the “probe-labelled cysteine peptide fold change” value is, setting by setting: (10 µM) -0.541; (50 µM) -0.677.

For “GPATCH8_Q9UKJ3_795_HKGELPPSSCQR (UniProt Q9UKJ3)”, the “probe-labelled cysteine peptide fold change” value is -0.186 (10 µM) and -0.0452 (50 µM).

For “HNRNPAB_Q99729_224_KFHTVSGSKCEIK (UniProt Q99729)”, the “probe-labelled cysteine peptide fold change” value is, setting by setting: (10 µM) -0.654; (50 µM) -0.0882.

On to “HMGCL_P35914_141_NINCSIEESFQR (UniProt P35914)”, for which the “probe-labelled cysteine peptide fold change” value runs as follows: (10 µM) 0.0699; (50 µM) 0.161.

Take “HSPA4_P34932_213_NVVFVDMGHSAYQVSVCAFNR (UniProt P34932)”: the “probe-labelled cysteine peptide fold change” value by setting is: (10 µM) 0.1; (50 µM) 0.0909.

As for “GCLM_P48507_72_EFPDVLECTVSHAVEK (UniProt P48507)”, the “probe-labelled cysteine peptide fold change” value is, setting by setting: (10 µM) 0.0379; (50 µM) 0.0286.

In the case of “H2AFY_O75367_276_FVIHCNSPVWGADKCEELLEK (UniProt O75367)”, the “probe-labelled cysteine peptide fold change” value by setting is: (10 µM) -0.321; (50 µM) -0.0894.

Turning to “HNRNPA3_P51991_64_WGTLTDCVVMRDPQTKR (UniProt P51991)”, the “probe-labelled cysteine peptide fold change” value by setting is: (10 µM) -0.717; (50 µM) -0.524.

Take “GTF2B_Q00403_37_AGDMICPECGLVVGDR (UniProt Q00403)”: the “probe-labelled cysteine peptide fold change” value is, setting by setting: (10 µM) 0.000693; (50 µM) 0.073.

Take “GNAI2_P04899_287_ITHSPLTICFPEYTGANKYDEAASYIQSK (UniProt P04899)”: the “probe-labelled cysteine peptide fold change” value (10 µM) was -0.134 and the “probe-labelled cysteine peptide fold change” value (50 µM) was -0.103.

On to “HSPA2_P54652_191_GCAGGEK (UniProt P54652)”, for which the “probe-labelled cysteine peptide fold change” value was -0.0761 (10 µM) and -0.123 (50 µM).

In the case of “HADH_Q16836_211_ALGKHPVSCK (UniProt Q16836)”, the “probe-labelled cysteine peptide fold change” value is -0.647 (10 µM) and -0.601 (50 µM).

Turning to “HPCAL1_P37235_185_LLQCDPSSASQF<|>HPCA_P84074_185_LLQCDPSSASQF (UniProt P84074+P37235)”, the “probe-labelled cysteine peptide fold change” value is 0.00885 (10 µM) and -0.0604 (50 µM).

Consider “HK2_P52789_133_GSGTQLFDHIAECLANFMDK (UniProt P52789)”, for which the “probe-labelled cysteine peptide fold change” value (10 µM) turned out to be 0.165 and the “probe-labelled cysteine peptide fold change” value (50 µM) is -0.083.

Take “GCN1_Q92616_2136_LGTPDEQLEMANCQAVILSVEDDTGHR (UniProt Q92616)”: the “probe-labelled cysteine peptide fold change” value (10 µM) amounted to 0.097 and the “probe-labelled cysteine peptide fold change” value (50 µM) was -0.0335.

As to “HNRNPM_P52272_676_DKFNECGHVLYADIK (UniProt P52272)”, the “probe-labelled cysteine peptide fold change” value is, setting by setting: (10 µM) -0.633; (50 µM) -0.474.

With HAT1_O14929_168_ADMTCR (UniProt O14929), the “probe-labelled cysteine peptide fold change” value was 0.0223 (10 µM) and 0.0285 (50 µM).

Take “HARS_P12081_379_KVPCVGLSIGVER (UniProt P12081)”: the “probe-labelled cysteine peptide fold change” value (10 µM) was -0.0416 and the “probe-labelled cysteine peptide fold change” value (50 µM) is -0.0375.

On to “GNAQ_P50148_144_SLWNDPGIQECYDR (UniProt P50148)”, for which the “probe-labelled cysteine peptide fold change” value (10 µM) is -0.0686 and the “probe-labelled cysteine peptide fold change” value (50 µM) is -0.0854.

Take “HADHA_P40939_349_ALMGLYHGQVLCKK (UniProt P40939)”: the “probe-labelled cysteine peptide fold change” value runs as follows: (10 µM) -0.452; (50 µM) -0.365.

As for “GMPS_P49915_456_VICAEEPYICK (UniProt P49915)”, the “probe-labelled cysteine peptide fold change” value is, setting by setting: (10 µM) 0.0291; (50 µM) 0.0222.

For “GTF3C3_Q9Y5Q9_810_GPCQESFYNLGR (UniProt Q9Y5Q9)”, the “probe-labelled cysteine peptide fold change” value runs as follows: (10 µM) 0.136; (50 µM) 0.284.

On to “GAPDH_P04406_247_VPTANVSVVDLTCRLEK (UniProt P04406)”, for which the “probe-labelled cysteine peptide fold change” value reads like this: (10 µM) -0.778; (50 µM) -0.389.

As for “GTPBP1_O00178_515_YQAMVHCGSIR (UniProt O00178)”, the “probe-labelled cysteine peptide fold change” value is, setting by setting: (10 µM) -0.0472; (50 µM) 0.0726.

For “HSPA14_Q0VDF9_394_ENLLVEDSLMIECSAR (UniProt Q0VDF9)”, the “probe-labelled cysteine peptide fold change” value (10 µM) was -0.368 and the “probe-labelled cysteine peptide fold change” value (50 µM) was -0.17.

As for “GDI2_P50395_302_VICILSHPIK (UniProt P50395)”, the “probe-labelled cysteine peptide fold change” value runs as follows: (10 µM) -0.0268; (50 µM) -0.00641.

In the case of “GART_P22102_93_SAGVQCFGPTAEAAQLESSK (UniProt P22102)”, the “probe-labelled cysteine peptide fold change” value runs as follows: (10 µM) 0.0151; (50 µM) -0.0827.

Take “HGD_Q93099_180_MLVQPNEICVIQR (UniProt Q93099)”: the “probe-labelled cysteine peptide fold change” value worked out at 0.479 (10 µM) and 0.382 (50 µM).

With “GCLC_P48506_295_GYVSDIDCR (UniProt P48506)”, the “probe-labelled cysteine peptide fold change” value is, setting by setting: (10 µM) 0.0316; (50 µM) 0.199.

As to “GPT2_Q8TD30_281_CIEDVIHFAWEEK (UniProt Q8TD30)”, the “probe-labelled cysteine peptide fold change” value (10 µM) amounted to 0.213 and the “probe-labelled cysteine peptide fold change” value (50 µM) amounted to 0.0432.

Take “GSTCD_Q8NEC7_571_EHMILCR (UniProt Q8NEC7)”: the “probe-labelled cysteine peptide fold change” value is, setting by setting: (10 µM) 0.0436; (50 µM) 0.126.

In the case of “GAPVD1_Q14C86_293_TLSCVDRLEVGEVR (UniProt Q14C86)”, the “probe-labelled cysteine peptide fold change” value by setting is: (10 µM) 0.185; (50 µM) 0.128.

On to “GATM_P50440_131_KAVAEIEEMCNILK (UniProt P50440)”, for which the “probe-labelled cysteine peptide fold change” value was -0.271 (10 µM) and -0.2 (50 µM).

Take “GSDMD_P57764_268_CLHNFLTDGVPAEGAFTEDFQGLRAEVETISK (UniProt P57764)”: the “probe-labelled cysteine peptide fold change” value (10 µM) was determined as 0.377 and the “probe-labelled cysteine peptide fold change” value (50 µM) amounted to 0.487.

Turning to “HADHA_P40939_97+110_PGCFIAGADINMLAACK (UniProt P40939)”, the “probe-labelled cysteine peptide fold change” value is -0.0879 (10 µM) and 0.186 (50 µM).

Regarding “GEMIN4_P57678_210_LRSDPDACPTMPLLAMLLR (UniProt P57678)”, the “probe-labelled cysteine peptide fold change” value (10 µM) is -0.252 and the “probe-labelled cysteine peptide fold change” value (50 µM) is -0.0506.

For “GALNT1_Q10472_482_TDDLCLDVSK (UniProt Q10472)”, the “probe-labelled cysteine peptide fold change” value came to 0.0604 (10 µM) and 0.00641 (50 µM).
